{"source": "PubChem BioAssay (NCATS)", "note": "Records with an inconclusive call do not appear. Unmarked numbers belong to inactive results. Activity calls are given as the source filed them. The call rests on the fitted dose curve. On the % scale 0 is the no-effect control and ±100 the full control effect.", "data": [{"molecular_target": "Nucleoprotein (Lymphocytic choriomeningitis virus (strain Armstrong)) (UniProt P09992)", "sequence (P09992 whole entry, looked up)": "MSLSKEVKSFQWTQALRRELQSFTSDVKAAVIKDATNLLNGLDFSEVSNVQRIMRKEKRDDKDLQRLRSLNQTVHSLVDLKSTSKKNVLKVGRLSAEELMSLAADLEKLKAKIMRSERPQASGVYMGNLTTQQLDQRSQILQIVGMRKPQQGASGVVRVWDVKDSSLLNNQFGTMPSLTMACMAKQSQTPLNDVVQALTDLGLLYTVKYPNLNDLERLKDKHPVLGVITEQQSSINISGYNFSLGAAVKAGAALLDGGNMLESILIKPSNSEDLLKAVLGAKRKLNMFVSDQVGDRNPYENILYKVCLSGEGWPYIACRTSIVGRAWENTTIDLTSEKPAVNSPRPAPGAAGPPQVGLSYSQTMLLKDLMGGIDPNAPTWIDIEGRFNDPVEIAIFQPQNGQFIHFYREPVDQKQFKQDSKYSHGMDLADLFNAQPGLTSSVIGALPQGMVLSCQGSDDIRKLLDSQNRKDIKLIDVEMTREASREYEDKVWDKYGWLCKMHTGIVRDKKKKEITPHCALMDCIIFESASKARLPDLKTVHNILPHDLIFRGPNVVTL", "assay": "qHTS for Inhibitors of the Functional Ribonucleoprotein Complex (vRNP) of Lymphocytic Choriomeningitis Arenaviruses (LCMV): LCMV Primary Screen - GLuc reporter signal (AID 1347086); further: nearly all actives have a fitted effect of over 70% in size", "details": "LCMV minigenome vRNP cell assay, Gaussia luciferase reporter; series mostly up to 57.5 µM; activity change, negative = inhibition: at the top concentration", "values": [{"smiles": "O=C/C=C/c1ccccc1", "activity change, negative = inhibition": "15.4%"}, {"smiles": "C[C@@H]1[C@@H]2Cc3ccc(O)cc3[C@@]1(C)CCN2CC1CC1", "activity change, negative = inhibition": "6.23%"}, {"smiles": "CC1OC1P(=O)(O)O", "note": "(stereo not given)", "activity change, negative = inhibition": "26.2%"}, {"smiles": "COc1cc(CC(C)N)c(OC)cc1I", "note": "(stereo not given)", "activity change, negative = inhibition": "10.8%"}, {"smiles": "C=CCN1CCc2cccc3c2[C@H]1Cc1ccc(O)c(O)c1-3", "activity change, negative = inhibition": "-4.74%"}, {"smiles": "NC(N)=NOCC[C@H](N)C(=O)O", "activity change, negative = inhibition": "26%"}, {"smiles": "N[C@@H](CCl)C(=O)O", "activity change, negative = inhibition": "-1.29%"}, {"smiles": "C[C@@H]1O[C@H](C[N+](C)(C)C)CS1", "activity change, negative = inhibition": "27.7%"}, {"smiles": "CCN(CC)c1ncnc2c1ncn2[C@@H]1O[C@H](COP(=O)(O)OP(=O)(O)C(Br)(Br)P(=O)(O)O)[C@@H](O)[C@H]1O", "activity change, negative = inhibition": "-17.6%"}, {"smiles": "C[C@]12C=CC(=O)C=C1CC[C@@H]1[C@@H]2CC[C@]2(C)OC(=O)CC[C@@H]12", "activity change, negative = inhibition": "20.1%"}, {"smiles": "C[N+]1(C)CCC(OC(=O)C(c2ccccc2)c2ccccc2)CC1", "activity change, negative = inhibition": "15.5%"}, {"smiles": "C=CCN1CC[C@]23c4c5ccc(O)c4O[C@@H]2/C(=N/N=C2\\CC[C@@]4(O)C6Cc7ccc(O)c8c7[C@@]4(CCN6CC=C)[C@@H]2O8)CC[C@@]3(O)C1C5", "activity change, negative = inhibition": "0.224%"}, {"smiles": "CC(C)CC(NP(=O)(O)O[C@@H]1O[C@@H](C)[C@H](O)[C@@H](O)[C@H]1O)C(=O)NC(Cc1c[nH]c2ccccc12)C(=O)O", "note": "(stereo not given in full)", "Potency": "inactive"}, {"smiles": "CN1[C@H]2CC[C@@H]1[C@@H](C(=O)O)[C@@H](OC(=O)c1ccccc1)C2", "activity change, negative = inhibition": "-5.63% [at 115 µM]"}, {"smiles": "COc1ccc2c(c1)[C@@]13CCCC[C@H]1[C@@H](C2)NCC3", "activity change, negative = inhibition": "-8.11%"}, {"smiles": "CCCn1c(C)c(C(=O)c2ccc3ccccc3c2)c2ccccc21", "activity change, negative = inhibition": "-37.2%"}, {"smiles": "CC(C)[C@@]1(NC(=O)[C@@H]2C[C@@H]3c4cccc5[nH]cc(c45)C[C@H]3N(C)C2)O[C@@]2(O)[C@@H]3CCCN3C(=O)[C@H](Cc3ccccc3)N2C1=O", "activity change, negative = inhibition": "-4.78%"}, {"smiles": "C[Se]C[C@H](N)C(=O)O", "activity change, negative = inhibition": "48.8%"}, {"smiles": "C=CCN(C1=NCCN1)c1c(Cl)cccc1Cl", "activity change, negative = inhibition": "-13.3%"}, {"smiles": "C[N+]1(C)[C@@H]2CC(OC(=O)[C@H](CO)c3ccccc3)C[C@H]1[C@H]1O[C@@H]12", "note": "(stereo not given in full)", "activity change, negative = inhibition": "18.1%"}, {"smiles": "N[C@@H](Cn1ccc(=O)[nH]c1=O)C(=O)O", "activity change, negative = inhibition": "8.15%"}, {"smiles": "COc1ccc2c(c1O)-c1cccc3c1[C@@H](C2)N(C)CC3", "activity change, negative = inhibition": "-20.8%"}, {"smiles": "C=CCN1CC[C@]23c4c5ccc(O)c4O[C@H]2/C(=N/NC(=O)c2ccccc2)CC[C@@]3(O)[C@H]1C5", "activity change, negative = inhibition": "13.7%"}, {"smiles": "CC1=C2C[C@H]3[C@@H](CC=C4C[C@@H](O)CC[C@@]43C)[C@@H]2CC[C@]12O[C@@H]1C[C@H](C)CN[C@H]1[C@H]2C", "activity change, negative = inhibition": "16.5%"}, {"smiles": "O[C@H]1[C@H]2[C@H](O)CCCN2C[C@H]1O", "activity change, negative = inhibition": "9.13%"}, {"smiles": "CCN(CCCl)Cc1ccccc1Br", "activity change, negative = inhibition": "0.617%"}, {"smiles": "N#C/C(=C/c1ccc(O)c(O)c1)C(N)=S", "activity change, negative = inhibition": "3.52%"}, {"smiles": "COC1=CC=C2[C@H]3Cc4ccc(OC)c5c4[C@@]2(CCN3C)[C@H]1O5", "activity change, negative = inhibition": "-3.37% [at 115 µM]"}, {"smiles": "CN(C)[C@@H]1C(=O)C(C(N)=O)=C(O)[C@@]2(O)C(=O)C3=C(O)c4c(O)ccc(Cl)c4[C@@](C)(O)[C@H]3C[C@@H]12", "activity change, negative = inhibition": "-21%"}, {"smiles": "C[CH2][Hg][S]c1ccccc1C(=O)O", "activity change, negative = inhibition": "28.1%"}, {"smiles": "O=c1c2ccccc2[se]n1-c1ccccc1", "activity change, negative = inhibition": "-34.3%"}, {"smiles": "O=C(O)c1cc[c]([Hg][Cl])cc1", "activity change, negative = inhibition": "-31.4%"}, {"smiles": "CCCN(CCC)CCc1c[nH]c2ccc(C(N)=O)cc12", "activity change, negative = inhibition": "9.08%"}, {"smiles": "O=P(O)(O)C(Cl)(Cl)P(=O)(O)O", "activity change, negative = inhibition": "10.1%"}, {"smiles": "CN[C@H]1C[C@@H](N)[C@H](O)[C@@H](O[C@@H]2O[C@H](CO)[C@H](O)[C@@H]3OC4(O[C@H]23)O[C@H](C(N)CO)[C@H](O)[C@H](O)[C@H]4O)[C@@H]1O", "note": "(stereo not given in full)", "activity change, negative = inhibition": "-8%"}]}]}
